The source made the active and inactive calls. How the source made its calls: active means hit-call score of the fitted dose curve at least 0.9, where 1 is the maximum; inactive means score below 0.9.

Test [1] is described as follows: ATG_GRE_CIS: Attagene CIS-FACTORIAL HepG2 Assay for human Glucocorticoid Response Elements (GRE) (AID 2282947). Conditions: HepG2 GRE cis-reporter, Attagene multiplex mRNA; actives raise or lower the signal. An outline of the steps:
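Endogenous transcription factor activity is read through cis-element reporter constructs transiently transfected into HepG2 cells. After 24 h treatment, labelled RT-PCR products are resolved by capillary electrophoresis; DMSO sets baseline for bidirectional curve fitting.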

Test [2] in a line: ATG_ISRE_CIS: Attagene CIS-FACTORIAL HepG2 Assay for human Interferon Regulatory Factor 1 (IRF1) binding to an Interferon-Stimulated Response Element (ISRE) (AID 2282948). The note with it: HepG2 ISRE cis-reporter (Attagene), mRNA transcription readout; actives raise or lower the signal. An outline of the steps: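 Quantitation relies on labelled RT-PCR fragments separated by capillary electrophoresis. Human HepG2 cells bearing cis-promoter reporter constructs were treated 24 h; DMSO served as baseline for bidirectional fitting.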

The nature of test [3]: ATG_M_32_CIS: Attagene CIS-FACTORIAL HepG2 Assay for M32 Transcription Factor (Internal Marker) (AID 2282949).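 Further: background control marker of the multiplexed CIS panel rather than a real target.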 The note with it: HepG2 Attagene cis-factorial M32 reporter, mRNA; actives raise or lower the signal. In outline: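 Internal background marker read-out: RT-PCR/capillary electrophoresis fluorescence of reporter transcripts from transiently transfected HepG2 cells after 24 h chemical exposure. Activity fitted bidirectionally relative to DMSO negative control.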

A short description of test [4]: ATG_M_06_CIS: Attagene CIS-FACTORIAL HepG2 Assay for M06 Transcription Factor (Internal Marker) (AID 2282950). Conditions: HepG2 Attagene CIS-FACTORIAL M06 internal marker reporter; actives raise or lower the signal. An outline of the steps:
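Steps: transfect HepG2 with multiplexed cis-element reporter constructs; dose chemical 24 h; extract RNA with DNase treatment; reverse-transcribe, PCR-amplify, 6-FAM label, HpaI digest; separate fragments by capillary electrophoresis. Activity fitted both directions versus DMSO.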

The target in test [5] is Hypoxia-inducible factor 1-alpha (Homo sapiens) (UniProt Q16665). Description: ATG_HIF1a_CIS: Attagene CIS-FACTORIAL HepG2 Assay for human Hypoxia Inducible Factor 1 (HIF1A) (AID 2282951). Conditions: HepG2 Attagene cis-factorial HIF1a reporter transcription; actives raise or lower the signal. An outline of the steps:
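Measures endogenous transcription-factor activity through cis-regulated reporter mRNA in HepG2. Cells dosed 24 h; transcripts quantified by RT-PCR with 6-FAM-labelled products separated by capillary electrophoresis; DMSO serves as negative control.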

The target in test [6] is Hepatocyte nuclear factor 6 (Homo sapiens) (UniProt Q9UBC0). Put plainly: ATG_HNF6_CIS: Attagene CIS-FACTORIAL HepG2 Assay for human Hepatocyte Nuclear Factor 6 (HNF6) (AID 2282952). The note with it: HepG2 Attagene cis-factorial HNF6 reporter transcription; actives raise or lower the signal. In outline: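 HepG2 cells transiently transfected with cis-element-driven multiplexed reporter units measuring endogenous transcription factor activity. After 24 h exposure, reporter mRNA quantified by RT-PCR, FAM-labelled fragments and capillary electrophoresis; bidirectional fitting versus DMSO.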
Sequence of Hepatocyte nuclear factor 6 (Homo sapiens) (Q9UBC0 whole entry, looked up, the tested form may be a part): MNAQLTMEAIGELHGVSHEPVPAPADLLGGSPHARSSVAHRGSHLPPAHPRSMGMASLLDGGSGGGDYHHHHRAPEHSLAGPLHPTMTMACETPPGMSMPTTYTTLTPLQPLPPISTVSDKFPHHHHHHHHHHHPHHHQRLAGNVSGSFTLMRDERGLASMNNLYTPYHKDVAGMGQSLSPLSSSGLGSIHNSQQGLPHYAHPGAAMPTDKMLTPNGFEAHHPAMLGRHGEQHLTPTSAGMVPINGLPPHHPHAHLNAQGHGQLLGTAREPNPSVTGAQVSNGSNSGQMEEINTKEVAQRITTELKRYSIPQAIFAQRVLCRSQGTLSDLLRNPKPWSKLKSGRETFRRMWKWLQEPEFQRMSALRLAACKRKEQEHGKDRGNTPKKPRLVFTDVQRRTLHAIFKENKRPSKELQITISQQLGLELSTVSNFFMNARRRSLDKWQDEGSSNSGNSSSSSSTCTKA

The target in test [7] is Heat shock factor protein 1 (Homo sapiens) (UniProt Q00613). Put plainly: ATG_HSE_CIS: Attagene CIS-FACTORIAL HepG2 Assay for human Heat Shock Transcription Factor 1 (HSE) (AID 2282953). The note with it: HepG2 HSE cis-reporter, Attagene RNA transcription; actives raise or lower the signal. In outline: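 Cells were transfected with cis-element-driven reporter constructs, dosed for 24 h, then total RNA was reverse-transcribed and reporter cDNA amplified, FAM-labelled and digested with HpaI. Fragments were resolved by capillary electrophoresis; gain or loss was fitted against DMSO.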
Sequence of Heat shock factor protein 1 (Homo sapiens) (Q00613 whole entry, looked up, the tested form may be a part): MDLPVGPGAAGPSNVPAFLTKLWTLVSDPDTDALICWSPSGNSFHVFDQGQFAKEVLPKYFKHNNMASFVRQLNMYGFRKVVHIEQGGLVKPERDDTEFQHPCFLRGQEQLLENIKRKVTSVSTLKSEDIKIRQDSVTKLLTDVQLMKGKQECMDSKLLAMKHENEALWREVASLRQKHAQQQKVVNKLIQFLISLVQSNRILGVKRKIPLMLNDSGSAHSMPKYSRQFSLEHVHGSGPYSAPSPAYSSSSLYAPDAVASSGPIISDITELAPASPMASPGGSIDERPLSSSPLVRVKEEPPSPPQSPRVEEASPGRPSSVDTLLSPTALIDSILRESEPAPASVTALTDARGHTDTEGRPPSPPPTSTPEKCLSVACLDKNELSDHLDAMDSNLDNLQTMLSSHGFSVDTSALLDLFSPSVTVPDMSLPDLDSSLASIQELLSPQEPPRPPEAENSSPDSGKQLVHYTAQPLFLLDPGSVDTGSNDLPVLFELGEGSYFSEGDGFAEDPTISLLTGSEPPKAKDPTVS

Test [8] is described as follows: ATG_MRE_CIS: Attagene CIS-FACTORIAL HepG2 Assay for human Metal Responsive Element (MRE) (AID 2282954). Conditions: HepG2 MRE cis-reporter transcription, Attagene multiplex; actives raise or lower the signal. In outline: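 Fluorescent reporter fragments separated by capillary electrophoresis give mRNA induction for the MRE unit after 24 h treatment of transfected HepG2 cells. Endogenous transcription-factor activity is read; DMSO serves as negative control and baseline.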

Test [9] in a line: ATG_PBREM_CIS: Attagene CIS-FACTORIAL HepG2 Assay for human Phenobarbital-responsive Enhancer Module (PBREM) (AID 2282955). The note with it: HepG2 PBREM cis-reporter, Attagene multiplexed transcription; actives raise or lower the signal. An outline of the steps: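 Fluorescence of labelled reporter cDNA fragments, resolved by capillary electrophoresis, gives mRNA induction in transfected HepG2 cells treated for 24 h; DMSO serves as negative control and baseline.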

Test [10] deals with Paired box protein Pax-6 (Homo sapiens) (UniProt P26367). Description: ATG_Pax6_CIS: Attagene CIS-FACTORIAL HepG2 Assay for human Paired Box 6 (PAX6) (AID 2282956). The note with it: HepG2 CIS-FACTORIAL PAX6 reporter transcription, RNA readout; actives raise or lower the signal. In outline:
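After twenty-four hours of chemical exposure, transfected HepG2 cells are harvested for RNA. Cis-promoter reporter transcripts are amplified, fluorescently labelled and sized by capillary electrophoresis, with gain and loss of signal scored against DMSO.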

Sequence of Hypoxia-inducible factor 1-alpha (Homo sapiens) (Q16665 whole entry, looked up): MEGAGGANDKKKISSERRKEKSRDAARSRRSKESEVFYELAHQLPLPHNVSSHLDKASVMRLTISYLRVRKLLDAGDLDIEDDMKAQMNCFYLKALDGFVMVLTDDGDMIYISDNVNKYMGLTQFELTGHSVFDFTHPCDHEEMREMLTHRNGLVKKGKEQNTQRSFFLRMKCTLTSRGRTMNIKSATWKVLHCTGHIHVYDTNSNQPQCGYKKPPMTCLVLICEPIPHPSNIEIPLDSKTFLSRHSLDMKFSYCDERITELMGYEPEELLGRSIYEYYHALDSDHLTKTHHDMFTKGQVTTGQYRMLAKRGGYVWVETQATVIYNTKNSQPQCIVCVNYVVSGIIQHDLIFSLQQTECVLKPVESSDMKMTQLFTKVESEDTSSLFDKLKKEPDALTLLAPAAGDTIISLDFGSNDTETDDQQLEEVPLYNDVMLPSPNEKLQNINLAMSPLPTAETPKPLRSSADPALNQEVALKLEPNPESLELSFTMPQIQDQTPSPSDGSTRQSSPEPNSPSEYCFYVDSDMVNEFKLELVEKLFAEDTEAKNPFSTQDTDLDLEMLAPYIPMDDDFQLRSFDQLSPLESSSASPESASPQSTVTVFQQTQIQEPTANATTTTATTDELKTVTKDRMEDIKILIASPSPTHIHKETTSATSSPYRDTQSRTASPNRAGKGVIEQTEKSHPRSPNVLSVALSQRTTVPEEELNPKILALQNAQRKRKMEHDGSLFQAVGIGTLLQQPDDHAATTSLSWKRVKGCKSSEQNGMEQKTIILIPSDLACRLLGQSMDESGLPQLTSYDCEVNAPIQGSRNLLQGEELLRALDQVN
Sequence of Paired box protein Pax-6 (Homo sapiens) (P26367 whole entry, looked up): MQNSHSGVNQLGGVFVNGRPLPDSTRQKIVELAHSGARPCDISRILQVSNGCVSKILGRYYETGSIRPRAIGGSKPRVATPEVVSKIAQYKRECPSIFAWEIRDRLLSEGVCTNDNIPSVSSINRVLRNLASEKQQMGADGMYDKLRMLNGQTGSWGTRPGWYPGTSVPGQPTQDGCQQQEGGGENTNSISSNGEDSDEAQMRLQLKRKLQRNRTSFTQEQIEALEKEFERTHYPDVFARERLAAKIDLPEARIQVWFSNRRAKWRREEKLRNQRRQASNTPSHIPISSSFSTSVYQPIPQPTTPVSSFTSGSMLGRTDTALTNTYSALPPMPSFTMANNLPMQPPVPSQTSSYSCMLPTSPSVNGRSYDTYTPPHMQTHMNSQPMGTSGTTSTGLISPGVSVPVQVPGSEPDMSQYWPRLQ

For `CCCCCC(C)=O`, the outcome in test [1], in [2], in test [3], in [4], in [5] and in [6] was inactive. Also, the compound was called inactive in [7], in [8], in test [9] and in test [10].

With `COC(C)(C)CCCC(C)CC=O` (stereo unspecified), the compound was called inactive in test [1], in test [2], in test [3], in [4], in test [5] and in test [6]. Further, the outcome in [7], in test [8], in [9] and in [10] was inactive.

Consider `COC(=O)c1ccc(C)cc1C1=NC(C)(C(C)C)C(=O)N1` (stereo unspecified) (tested in a mixture with another compound), for which the call in test [1], in test [2], in test [3], in test [4], in test [5] and in [6] was inactive. The outcome in test [7], in test [8], in test [9] and in test [10] was inactive.

As for `c1ccc(Oc2ccccc2)cc1`, the result in [1], in [2], in [3], in [4], in [5] and in test [6] was inactive. Also, the result in test [7], in test [8], in [9] and in test [10] was inactive.

On to `[O-]n1ccccc1=S.[O-]n1ccccc1=S.[Zn+2]`, for which the compound was classed as inactive in test [1], in [3], in test [4], in test [5], in test [6] and in test [9]. For the same compound, in test [10], the outcome was inactive. The figures for the AC50 in [2], in test [7] and in test [8] were 1.07 µM (active), 0.937 µM (active) and 0.923 µM (active), respectively.

As for `CCCCCCCCCCCCS(=O)(=O)Cl`, the call in [1], in test [2], in test [3], in test [4], in test [5] and in [6] was inactive. The result in [7], in test [8], in test [9] and in [10] was inactive.

Take `C=C(C)[C@@H]1CC=C(C)C(=O)C1`: the compound was called inactive in [1], in test [2], in [3], in test [4], in [5] and in test [6]. Further, the outcome in test [7], in test [8] and in [10] was inactive.

For `CC1(C)COCN1`, the result in [1], in test [2], in [3], in [4], in test [6] and in test [7] was inactive. For the same compound, the compound was classed as inactive in [8], in [9] and in test [10].

Consider `CCCCC(CC)COC(=O)c1ccc(O)cc1` (stereo unspecified), for which the result in test [1], in test [2], in [3], in test [4], in [5] and in test [6] was inactive. The compound was called inactive in test [7], in [8] and in [10].

Turning to `O=C(CC(=O)c1ccccc1)c1ccccc1`, the result in test [1], in [3] and in test [4] was inactive. The concentration at half-maximal activity (AC50) (in general, the midpoint of the concentration-response curve, whichever way the signal moves) is 95.9 µM (active) in test [2]; 33.5 µM (active) in [5]; 145 µM (active) in test [6]; 145 µM (active) in test [7]; 136 µM (active) in test [8]; 100 µM (active) in [10].

Regarding `CCC1CCCCC1`, the result in [1], in test [2], in test [3], in [4], in [5] and in test [6] was inactive. In addition, the outcome in [8], in [9] and in [10] was inactive.

As to `COCCOCCOCCO`, the outcome in [1], in [2], in test [3], in [4], in [6] and in test [7] was inactive. Further, the result in [8], in [9] and in test [10] was inactive.

`C=C(C)[C@H]1CC=C(C)C(=O)C1`: the compound was classed as inactive in test [1], in test [2], in test [3], in test [4], in test [5] and in [6]. The compound was classed as inactive in test [7], in test [8] and in [10].

In the case of `COC(=O)c1ccc(OC)cc1`, the compound was classed as inactive in [1], in test [2], in test [3], in test [4], in [6] and in test [7]. The compound was called inactive in test [8], in test [9] and in [10].

Turning to `O=c1c(O)c(-c2ccc(O)cc2)oc2cc(O)cc(O)c12`, the call in test [1], in test [2], in [3], in test [4], in test [6] and in test [7] was inactive. In addition, the compound was classed as inactive in test [8], in test [9] and in test [10].

In the case of `CCC(Cl)C(Cl)C(Cl)CC(Cl)C(Cl)C(C)Cl` (stereo unspecified), the call in test [1], in test [2], in [3], in test [4], in test [5] and in test [6] was inactive. The compound was called inactive in test [7] and in [10]. Further, in test [8], the AC50 was 74 µM (active).

Consider `ON=C1CCCCC1`, for which the compound was called inactive in [1], in test [2], in test [3], in test [4], in test [5] and in test [6]. In addition, the call in test [8], in [9] and in test [10] was inactive.

As to `CC(C)c1ccccc1O`, the result in test [1], in [2], in test [3], in test [4], in test [5] and in test [6] was inactive. Besides, the compound was classed as inactive in test [7], in test [8] and in test [10].

For `C=CC(=O)OCCCC`, the call in test [1], in test [2], in test [3], in test [4], in test [5] and in test [6] was inactive. The call in test [8], in test [9] and in test [10] was inactive.

Take `CC1CC(O)CC(C)(C)C1` (stereo unspecified): the compound was called inactive in test [1], in test [2], in test [3], in [4], in test [5] and in [6]. Further, the outcome in [8], in [9] and in test [10] was inactive.

For `CCCCCCCC(=O)OCCCCCC`, the call in test [1], in [2], in test [3], in [4], in test [6] and in [7] was inactive. For the same compound, the compound was classed as inactive in [8], in test [9] and in [10].

With `c1ccc2cc(Nc3ccc(Nc4ccc5ccccc5c4)cc3)ccc2c1`, the result in test [1], in test [2], in [3], in test [4], in [5] and in [6] was inactive. In addition, the compound was classed as inactive in [8], in test [9] and in [10].

With `Cc1c(C2(c3cc(Br)c(O)c(Br)c3C)OS(=O)(=O)c3ccccc32)cc(Br)c(O)c1Br`, the outcome in [1], in test [2], in test [3], in test [4], in test [5] and in test [6] was inactive. In addition, the result in test [8], in test [9] and in test [10] was inactive.

`CCCCC(CC)C(=O)OC(C)C` (stereo unspecified): the call in [1], in [2], in [3], in test [4], in [5] and in test [6] was inactive. The compound was classed as inactive in test [7], in [8] and in test [10].

As for `Cc1cc(CCC(=O)OCCOCCOCCOC(=O)CCc2cc(C)c(O)c(C(C)(C)C)c2)cc(C(C)(C)C)c1O`, the outcome in test [1], in test [2], in [3], in test [4], in test [6] and in test [7] was inactive. Moreover, the compound was classed as inactive in test [10]. Further, the AC50 was 26.6 µM (active) in [8] and 17.7 µM (active) in [9].
